Records with an inconclusive call do not appear. Entries that show only a call come without a potency. Unmarked numbers belong to inactive results. The source made the active and inactive calls. Unless noted, calls come from the whole dose curve; as a rule, active = well fitted curve in the direction sought with a large enough effect; inconclusive = small, poorly fitted or top-dose-only effect, or another doubt; inactive = no such curve, though single readings can be large; an effect the other way counts as inactive or inconclusive.
Experiments:
[1] = biological target: ATP-dependent 6-phosphofructokinase (Trypanosoma brucei brucei) (UniProt O15648); experiment: qHTS Assay to Find Inhibitors of T. brucei phosphofructokinase: hit validation (AID 492961);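 note: luminescence reports ADP formed as PFK phosphorylates fructose-6-phosphate with ATP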
Outline: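 Compounds titrated; %activity normalized to 0x and 1x enzyme controls, curve-fitted. Readout: ADP-Glo luminescence after 45 min room-temperature reaction of 1.25 nM PFK, 0.1 mM ATP, 0.5 mM F6P, pH 8.0.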

[2] = biological target: Ubiquitin carboxyl-terminal hydrolase 1 (Homo sapiens) (UniProt O94782); experiment: Inhibitors of USP1/UAF1: Pilot qHTS (AID 504865);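 note: rhodamine fluorescence freed from ubiquitin-rhodamine substrate followed over time; top concentration of the series differs between compounds; nearly all actives have a fitted effect of over 35% in size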
Outline: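 1nM USP1/UAF1 + cpd, 15 min RT; start w/ Ub-Rho 150nM final; kinetic FL 480/540 nm, 6 reads q60 s. Buffer 50mM HEPES pH 7.8, 0.5mM EDTA, 1mM TCEP, 0.01% Tween-20, 0.1 mg/ml BSA.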

[3] = biological target: Luciferin 4-monooxygenase (Photinus pyralis) (UniProt P08659); experiment: Biochemical firefly luciferase enzyme assay for NPC (AID 624030); note: potency is the fitted concentration of half-maximal effect; nearly all actives have a fitted effect of over 70% in size
Outline: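 Purified P. pyralis luciferase at 10 nM in 50 mM Tris Acetate (final), luminescence read within 5 minutes of enzyme addition to compounds. Activity normalised to PTC124 versus DMSO; concentration-response curves classed by r2, magnitude and activity.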

[4] = S16 Schwann cell viability assay (CellTiter-Glo assay) (AID 624031);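 note: cellular ATP luminescence as a viability measure; nearly all actives have a fitted effect of over 70% in size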
Outline: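 CellTiter-Glo ATP luminescence counter-screen in untransfected S16 rat Schwann cells, 24h compound exposure at 37 degree Celsius after overnight seeding (500-750 cells/well); response scaled between cell-free wells and DMSO (0% activity), curves classed by r2 and magnitude.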

[5] = S16 Schwann cell PMP22 intronic element beta-lactamase assay (AID 624044; calls by dose curve; note: nearly all actives have a fitted effect of over 15% in size)
Outline: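 Rat S16 Schwann cells with beta-Lac driven by a PMP22 intronic element, compound-treated 24 h at 37 °C. LiveBLAzer FRET B/G read: 460 nm normalized to potassium clavulanate vs DMSO; 535 nm FRET as viability; concentration-effect curves classified.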

[6] = biological target: Cytochrome P450 2C9 (Homo sapiens) (UniProt P11712); experiment: Cytochrome P450 family 2 subfamily C member 9 (CYP2C9) small molecule antagonists: luciferase biochemical (cell-free) qHTS assay (AID 1645842; active = well fitted curve in the direction sought with a large enough effect in the repeat runs; an effect the other way counts as inactive or inconclusive; note: nearly all actives have a fitted effect of over 55% in size)
Outline: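 Luminescence, after 20 min with luciferin detection reagent, reflected CYP2C9 turnover during a 1 h NADPH-driven reaction at 37C. Enzyme-substrate mix contained 0.4% bovine serum albumin and was preincubated with compound 10 min at room temperature.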

[7] = NCATS anti-infectives library activity on HEK293 viability as a counter-qHTS vs the C. elegans viability qHTS (AID 1745854);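 note: HEK293 cells exposed to compounds for 24 hr before the viability read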
Outline: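 HEK293 cells (1,500/well) exposed 24 hr at 37C to 1:5 titrations, up to 41.7 uM final; counter-screen to a C. elegans viability qHTS. Viability by CellTiter-Glo luminescence after 10 min at room temperature; digitonin as control.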

[8] = biological target: Phospholipid hydroperoxide glutathione peroxidase GPX4 (Homo sapiens) (UniProt P36969); experiment: Primary qHTS Assay for Inhibitors of Recombinant Selenoprotein Glutathione Peroxidase 4 (GPX4) (AID 1845192); note: nearly all actives have a fitted effect of over 65% in size
Outline: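 GR-coupled assay: recombinant GPX4 preincubated 30 min with compound at room temperature; final 200 nM GPX4, 1 mM GSH, 0.5 mM cumene hydroperoxide, 0.5 mM NADPH, 100 nM GR, 0.01% BSA, pH 7.5 Tris. NADPH fluorescence (340/450 nm) read at 0 and 15 min.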

[9] = qHTS profiling for inhibitors of Plasmodium falciparum proliferation (AID 504749); note: nearly all actives have a fitted effect of over 60% in size; conditions: P. falciparum in erythrocytes, SYBR Green DNA, 72 h, at 28.7 µM (top of the series)
Outline: (§1)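 P. falciparum-infected erythrocytes (0.3% parasitemia, 2.5% hematocrit) incubated with compound 72 h at 37 C, 5% CO2. Parasite DNA detected by SYBR Green after lysis, overnight at room temperature; normalised to 0.29 uM artemisinin and DMSO.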

[10] = tested on: 3D7; experiment: as above; conditions: P. falciparum in erythrocytes, SYBR Green DNA, 72 h; series mostly up to 12.8 µM
Outline: as §1

[11] = tested on: 7G8; experiment: as above; conditions: P. falciparum in erythrocytes, SYBR Green DNA, 72 h; series mostly up to 12.8 µM
Outline: as §1

[12] = tested on: AA1029; experiment: as above; conditions: P. falciparum in erythrocytes, SYBR Green DNA, 72 h; series mostly up to 12.8 µM
Outline: as §1

[13] = tested on: AS120; experiment: as above; conditions: P. falciparum in erythrocytes, SYBR Green DNA, 72 h; series mostly up to 12.8 µM
Outline: as §1

[14] = tested on: ATS189; experiment: as above; conditions: P. falciparum in erythrocytes, SYBR Green DNA, 72 h; series mostly up to 12.8 µM
Outline: as §1

[15] = tested on: C2A; experiment: as above; conditions: P. falciparum in erythrocytes, SYBR Green DNA, 72 h; series mostly up to 12.8 µM
Outline: as §1

[16] = tested on: CP185; experiment: as above; conditions: P. falciparum in erythrocytes, SYBR Green DNA, 72 h; series mostly up to 12.8 µM
Outline: as §1

[17] = tested on: CP191; experiment: as above; conditions: P. falciparum in erythrocytes, SYBR Green DNA, 72 h; series mostly up to 12.8 µM
Outline: as §1

[18] = tested on: CP192; experiment: as above; conditions: P. falciparum in erythrocytes, SYBR Green DNA, 72 h; series mostly up to 12.8 µM
Outline: as §1

[19] = tested on: CP194; experiment: as above; conditions: P. falciparum in erythrocytes, SYBR Green DNA, 72 h; series mostly up to 12.8 µM
Outline: as §1

[20] = tested on: CP201; experiment: as above; conditions: P. falciparum in erythrocytes, SYBR Green DNA, 72 h; series mostly up to 12.8 µM
Outline: as §1

[21] = tested on: CP203; experiment: as above; conditions: P. falciparum in erythrocytes, SYBR Green DNA, 72 h; series mostly up to 12.8 µM
Outline: as §1

[22] = tested on: CP211; experiment: as above; conditions: P. falciparum in erythrocytes, SYBR Green DNA, 72 h; series mostly up to 12.8 µM
Outline: as §1

[23] = tested on: CP215; experiment: as above; conditions: P. falciparum in erythrocytes, SYBR Green DNA, 72 h; series mostly up to 12.8 µM
Outline: as §1

[24] = tested on: CP217; experiment: as above; conditions: P. falciparum in erythrocytes, SYBR Green DNA, 72 h; series mostly up to 12.8 µM
Outline: as §1

[25] = tested on: CP237; experiment: as above; conditions: P. falciparum in erythrocytes, SYBR Green DNA, 72 h; series mostly up to 12.8 µM
Outline: as §1

[26] = tested on: CP238; experiment: as above; conditions: P. falciparum in erythrocytes, SYBR Green DNA, 72 h; series mostly up to 12.8 µM
Outline: as §1

[27] = tested on: CP247; experiment: as above; conditions: P. falciparum in erythrocytes, SYBR Green DNA, 72 h; series mostly up to 12.8 µM
Outline: as §1

[28] = tested on: CP250; experiment: as above; conditions: P. falciparum in erythrocytes, SYBR Green DNA, 72 h; series mostly up to 12.8 µM
Outline: as §1

[29] = tested on: CP252; experiment: as above; conditions: P. falciparum in erythrocytes, SYBR Green DNA, 72 h; series mostly up to 12.8 µM
Outline: as §1

[30] = tested on: CP256; experiment: as above; conditions: P. falciparum in erythrocytes, SYBR Green DNA, 72 h; series mostly up to 12.8 µM
Outline: as §1

[31] = tested on: CP260; experiment: as above; conditions: P. falciparum in erythrocytes, SYBR Green DNA, 72 h; series mostly up to 12.8 µM
Outline: as §1

[32] = tested on: CP262; experiment: as above; conditions: P. falciparum in erythrocytes, SYBR Green DNA, 72 h; series mostly up to 12.8 µM
Outline: as §1

Chain of Luciferin 4-monooxygenase (Photinus pyralis) (P08659 whole entry, looked up): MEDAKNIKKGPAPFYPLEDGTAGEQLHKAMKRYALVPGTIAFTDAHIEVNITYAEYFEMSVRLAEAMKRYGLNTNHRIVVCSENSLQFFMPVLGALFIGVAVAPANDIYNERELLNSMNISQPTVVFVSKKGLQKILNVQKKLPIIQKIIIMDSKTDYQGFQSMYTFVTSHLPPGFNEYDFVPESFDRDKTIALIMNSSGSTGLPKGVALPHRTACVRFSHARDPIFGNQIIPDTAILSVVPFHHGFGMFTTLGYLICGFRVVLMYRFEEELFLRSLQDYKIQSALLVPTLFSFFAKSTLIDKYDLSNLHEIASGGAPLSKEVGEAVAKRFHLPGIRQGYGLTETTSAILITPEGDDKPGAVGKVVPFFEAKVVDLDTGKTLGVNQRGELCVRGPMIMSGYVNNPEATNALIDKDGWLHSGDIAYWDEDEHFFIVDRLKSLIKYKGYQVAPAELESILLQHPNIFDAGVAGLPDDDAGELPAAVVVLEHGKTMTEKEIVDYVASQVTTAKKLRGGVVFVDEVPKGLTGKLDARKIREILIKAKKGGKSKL
Chain of Ubiquitin carboxyl-terminal hydrolase 1 (Homo sapiens) (O94782 whole entry, looked up): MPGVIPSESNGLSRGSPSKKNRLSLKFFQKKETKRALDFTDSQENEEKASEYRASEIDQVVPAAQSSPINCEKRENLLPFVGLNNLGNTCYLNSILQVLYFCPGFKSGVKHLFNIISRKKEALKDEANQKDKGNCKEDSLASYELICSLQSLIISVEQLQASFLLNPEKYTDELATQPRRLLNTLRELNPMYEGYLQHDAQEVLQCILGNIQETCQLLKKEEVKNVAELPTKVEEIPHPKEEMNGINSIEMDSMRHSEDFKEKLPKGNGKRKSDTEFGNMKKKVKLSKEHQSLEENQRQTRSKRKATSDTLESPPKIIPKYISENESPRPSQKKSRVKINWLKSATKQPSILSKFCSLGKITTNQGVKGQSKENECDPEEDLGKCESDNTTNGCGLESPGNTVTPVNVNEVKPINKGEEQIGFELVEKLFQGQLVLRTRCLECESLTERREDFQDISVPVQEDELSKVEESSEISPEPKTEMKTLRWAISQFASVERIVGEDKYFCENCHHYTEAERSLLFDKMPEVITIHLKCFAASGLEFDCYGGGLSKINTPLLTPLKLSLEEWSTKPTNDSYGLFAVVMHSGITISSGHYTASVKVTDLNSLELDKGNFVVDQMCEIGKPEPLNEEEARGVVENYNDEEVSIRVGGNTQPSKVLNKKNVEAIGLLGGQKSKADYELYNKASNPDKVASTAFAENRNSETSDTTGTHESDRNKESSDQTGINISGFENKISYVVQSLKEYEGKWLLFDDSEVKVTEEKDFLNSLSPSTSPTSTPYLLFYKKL
Chain of ATP-dependent 6-phosphofructokinase (Trypanosoma brucei brucei) (O15648 whole entry, looked up): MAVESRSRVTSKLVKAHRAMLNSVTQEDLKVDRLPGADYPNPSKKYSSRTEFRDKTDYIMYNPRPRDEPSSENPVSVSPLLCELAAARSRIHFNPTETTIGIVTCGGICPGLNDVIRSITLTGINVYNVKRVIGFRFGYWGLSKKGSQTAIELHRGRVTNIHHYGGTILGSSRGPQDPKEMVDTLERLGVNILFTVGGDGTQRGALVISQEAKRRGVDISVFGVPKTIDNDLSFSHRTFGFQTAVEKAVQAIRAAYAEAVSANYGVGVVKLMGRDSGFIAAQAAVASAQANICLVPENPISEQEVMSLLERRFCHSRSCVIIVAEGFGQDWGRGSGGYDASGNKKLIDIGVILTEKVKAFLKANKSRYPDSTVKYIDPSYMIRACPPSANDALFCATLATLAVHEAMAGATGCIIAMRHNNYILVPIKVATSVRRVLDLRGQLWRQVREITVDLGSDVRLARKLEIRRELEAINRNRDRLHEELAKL
Chain of Phospholipid hydroperoxide glutathione peroxidase GPX4 (Homo sapiens) (P36969 whole entry, looked up): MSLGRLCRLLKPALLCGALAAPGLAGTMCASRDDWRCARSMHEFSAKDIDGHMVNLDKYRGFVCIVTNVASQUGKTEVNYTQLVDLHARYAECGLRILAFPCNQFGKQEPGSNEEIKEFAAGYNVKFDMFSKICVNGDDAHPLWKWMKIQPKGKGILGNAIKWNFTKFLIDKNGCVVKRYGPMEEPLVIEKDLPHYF
Chain of Cytochrome P450 2C9 (Homo sapiens) (P11712 whole entry, looked up): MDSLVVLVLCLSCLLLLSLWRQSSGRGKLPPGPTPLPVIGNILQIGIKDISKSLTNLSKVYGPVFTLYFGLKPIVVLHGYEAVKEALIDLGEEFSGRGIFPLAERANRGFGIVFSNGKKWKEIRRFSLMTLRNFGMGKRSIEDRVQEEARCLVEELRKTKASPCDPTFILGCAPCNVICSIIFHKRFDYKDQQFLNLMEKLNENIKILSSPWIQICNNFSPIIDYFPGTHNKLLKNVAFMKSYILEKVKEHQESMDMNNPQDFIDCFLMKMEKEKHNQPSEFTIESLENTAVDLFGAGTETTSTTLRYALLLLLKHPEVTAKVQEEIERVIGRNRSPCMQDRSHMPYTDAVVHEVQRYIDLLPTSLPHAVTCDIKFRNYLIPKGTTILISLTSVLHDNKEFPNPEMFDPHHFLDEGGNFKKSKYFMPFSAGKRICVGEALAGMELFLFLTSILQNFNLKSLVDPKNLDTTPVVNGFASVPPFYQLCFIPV

Question: Which results are given for `Nc1nc(NC2CC2)c2ncn([C@H]3C=C[C@@H](CO)C3)c2n1`?
Answer: outcome [1]: inactive; Potency [2]: inactive; Potency [3]: 11.4 µM (active); outcome [4]: inactive; Potency [5]: inactive; Potency [6]: inactive; outcome [7]: inactive; Potency [8]: inactive; activity, negative = inhibition ([9]; parasite line A): 8.14%; activity, negative = inhibition ([9]; parasite line B): 1.25%; Potency [10]: inactive; Potency [11]: inactive; Potency [12]: inactive; Potency [13]: inactive; Potency [14]: inactive; Potency [15]: inactive; Potency [16]: inactive; Potency [17]: inactive; Potency [18]: inactive; Potency [19]: inactive; Potency [20]: inactive; Potency [21]: inactive; Potency [22]: inactive; Potency [23]: inactive; Potency [24]: inactive; Potency [25]: inactive; Potency [26]: inactive; Potency [27]: inactive; Potency [28]: inactive; Potency [29]: inactive; Potency [30]: inactive; Potency [31]: inactive; Potency [32]: inactive
